We go through nine molecules from PubChem BioAssay (NCATS).

In assay [1] the test system is Zika virus NS2B-NS3 protease. In words: Primary screen GU AMC qHTS for Zika virus inhibitors (AID 1347154).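 Note: 0% = no-inhibitor control and -100% = no-enzyme control; nearly all actives have a fitted effect of over 70% in size.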 In outline: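 Fluorogenic AMC-substrate cleavage by noncovalent NS2B-NS3 protease complex (25 nM, pH 8.0 Tris buffer with Tween 20) followed for 15 minutes at room temperature (~20% conversion). Percent inhibition from ex340/em450 signal change, fitted by 4-parameter Hill equation.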

Assay [2] is described as follows: Primary qHTS for small molecule stabilizers of the endoplasmic reticulum resident proteome: Secreted ER Calcium Modulated Protein (SERCaMP) assay (AID 1508630). Note: % is set by controls: 0 for no effect and ±100 for the full control effect. In short, it runs like this:
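The SH-SY5Y reporter protocol was run at 3 concentrations up to 38.3 uM (primary) or 11 concentrations (follow-up): 16 h compound, 100 nM thapsigargin for 4 h, then extracellular luciferase luminescence.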
For orientation: Quantitative high-throughput screening tests each substance at several concentrations.

Assay [3] can be described thus: AP1 Signaling Pathway (AID 357; active = well fitted curve in either direction with a large enough effect, not every such curve was filed as active;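 note: ME-180 reporter cells stimulated with EGF at its EC50 level; % is set by controls: 0 for no effect and ±100 for the full control effect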). Conditions: ME-180 AP-1-bla reporter, EGF-induced, beta-lactamase ratio, 5 h; at 38 µM (top of the series). In short, it runs like this:
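AP-1-bla ME-180 cells, Opti-MEM + 0.5% dialyzed FBS, plated overnight 37 °C. Cpd titration + EC50 EGF, 5 h 37 °C. CCF4 2.5 h RT; ex 405, em 460/530 ratio → %activity, AC50.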

Assay [4] has as its target Cytochrome P450 1A2 (Homo sapiens) (UniProt P05177). As to the kind of experiment: p450-cyp1a2 (AID 410; calls by dose curve; note: potency is the fitted concentration of half-maximal effect;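 for activity change, negative = inhibition: -100% = full effect of reference inhibitor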). In short, it runs like this:
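Read-out is luminescence from luciferin produced by CYP1A2 demethylation of Luciferin-ME (100uM, at Km). Detection reagent stopped the 60 min NADPH-dependent reaction; signals were normalized to 57 uM furafylline.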

The nature of assay [5]: NFAT Signaling Pathway (AID 444; active = well fitted curve in either direction with a large enough effect, not every such curve was filed as active;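 note: carbachol stimulus at about its EC50 of 1 µM final; % is set by controls: 0 for no effect and ±100 for the full control effect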). Conditions: Jurkat NFAT-bla M1, carbachol, beta-lactamase ratio, 5 h; at 38 µM (top of the series). In short, it runs like this:
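Read-out: CCF4 FRET ratio (460 nm/530 nm) after 1 h RT dye loading, used for %activity and AC50 from titration series. Cells: Jurkat NFAT-β-lactamase/M1 line, treated with compound plus 1 uM carbachol for 5 h, 37 °C.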

For assay [6], the target named is Glucocorticoid receptor (Homo sapiens) (UniProt P04150). As to the kind of experiment: GR-GFP Redistribution (AID 450;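 active = compounds whose dose series gives a full or clear partial fitted curve of increased nuclear translocation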; note: potency is the fitted concentration of half-maximal effect). To be noted: U2OS GR-GFP nuclear translocation, laser cytometry, 2 h.
Glucocorticoid receptor (Homo sapiens), sequence (P04150 whole entry, looked up, the tested form may be a part): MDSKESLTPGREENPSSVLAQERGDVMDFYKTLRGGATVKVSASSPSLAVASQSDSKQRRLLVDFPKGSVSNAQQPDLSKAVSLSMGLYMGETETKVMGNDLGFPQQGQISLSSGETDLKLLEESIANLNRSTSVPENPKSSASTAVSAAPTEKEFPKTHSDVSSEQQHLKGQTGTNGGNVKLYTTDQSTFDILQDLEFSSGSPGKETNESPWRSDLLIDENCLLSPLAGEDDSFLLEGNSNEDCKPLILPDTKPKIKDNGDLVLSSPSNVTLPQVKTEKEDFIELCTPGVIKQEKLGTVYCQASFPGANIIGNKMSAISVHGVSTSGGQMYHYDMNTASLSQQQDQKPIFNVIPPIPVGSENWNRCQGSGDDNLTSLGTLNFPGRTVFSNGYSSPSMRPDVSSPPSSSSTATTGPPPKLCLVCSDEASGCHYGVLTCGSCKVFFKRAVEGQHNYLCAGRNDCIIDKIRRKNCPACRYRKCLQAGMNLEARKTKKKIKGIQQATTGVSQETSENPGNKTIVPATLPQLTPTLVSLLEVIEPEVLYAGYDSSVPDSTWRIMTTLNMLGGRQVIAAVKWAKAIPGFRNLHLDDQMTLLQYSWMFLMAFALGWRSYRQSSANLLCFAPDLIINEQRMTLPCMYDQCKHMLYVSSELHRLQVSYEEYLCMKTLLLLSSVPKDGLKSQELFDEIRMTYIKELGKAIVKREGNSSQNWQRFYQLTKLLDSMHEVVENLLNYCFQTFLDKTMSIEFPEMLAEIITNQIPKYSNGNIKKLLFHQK
Assay [7] has the same target. In words: GR-EFC Redistribution (AID 451; calls by dose curve; note: potency is the fitted concentration of half-maximal effect). To be noted: CHO-K1 GR-EFC translocation, beta-gal luminescence, 2 h. In short, it runs like this: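 Translocation of GR-ED fusion to nuclear EA restores b-gal, read by luminescence after 1 h room-temperature detection. Engineered CHO-K1 biosensor cells, 1,000/well, exposed 2 h at 37 C to titrations up to 46 uM final.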
Assay [8] concerns the target Mitogen-activated protein kinase 10 (Mus musculus) (UniProt Q61831). As to the kind of experiment: JNK3 AlphaScreen Assay (AID 530; active = well fitted curve in either direction with a large enough effect, not every such curve was filed as active;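 note: kinase came from lysate of stimulated human HepG2 cells; signal reports phosphorylation of biotinylated GST-cJun 1-79 at Ser73 with 10 µM ATP; % is set by controls: 0 for no effect and ±100 for the full control effect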). In short, it runs like this: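 Kinase buffer: 20 mM Tris-HCl pH 7.6, 10 mM MgCl2, 1 mM DTT, 0.1 mM Na3VO4, 0.01% Tween-20; ATP 10 uM. Substrate biotin-GST-cJun(1-79), enzyme from activated HepG2 lysates. Detection by Ser73 phospho-antibody AlphaScreen.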
(In general: In Alpha technology, singlet oxygen from a donor bead excites a nearby acceptor bead.)

Assay [9] deals with 3',5'-cyclic-AMP phosphodiesterase 4B (Homo sapiens) (UniProt Q07343). As to the kind of experiment: qHTS Assay for Inhibitors of PDE-IV (AID 607; active = well fitted activation curve with a large enough effect in the main read-out, with a control signal flat, not every such curve was filed as active; note: % of control where 0% means no effect). In outline:
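The readout is membrane depolarisation from a cAMP-sensing CNG channel, detected with a potential dye at ex 535/em 590. Cells were HEK293-derived (endogenous PDE-IV) at 1000 cells/well, titrated up to 22.9 uM final.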

The target of assay [10] is Guanine nucleotide-binding protein G(i) subunit alpha-1 (Homo sapiens) (UniProt P63096). In words: qHTS Assay for Inhibitors of RGS12 GoLoco Motif Activity (Green Fluorophore) (AID 879).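 Note: 0% = labeled peptide with Gαi1 and full inhibition = labeled peptide alone without protein; negative values mean loss of peptide binding seen as reduced polarization.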 In short, it runs like this:
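A drop in FITC polarization marked displacement of the FITC-tagged RGS12 GoLoco peptide (10 nM) from Gαi1 (50 nM). Compounds were incubated 10 min at room temperature in Tris pH 7.5 buffer containing 150 mM NaCl, 0.1 mM GDP and 0.05% NP40; unlabeled peptide titration served as control.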

In assay [11] the target is Cytochrome P450 2C9 (Homo sapiens) (UniProt P11712). As to the kind of experiment: qHTS Assay for Inhibitors and Substrates of Cytochrome P450 2C9 (AID 883). Note: nearly all actives have a fitted effect of over 60% in size. Note: potency is the fitted concentration of half-maximal effect. In short, it runs like this: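 Inhibition of CYP2C9 is scored as loss of luminescence, with 57uM sulphaphenazole defining 100% inhibition. Substrate Luciferin-H is used at 100uM, equal to its KM; enzyme at 10nM in 25mM KPO4, 60 min at 37C with NADPH regeneration.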
Cytochrome P450 2C9 (Homo sapiens), sequence (P11712 whole entry, looked up): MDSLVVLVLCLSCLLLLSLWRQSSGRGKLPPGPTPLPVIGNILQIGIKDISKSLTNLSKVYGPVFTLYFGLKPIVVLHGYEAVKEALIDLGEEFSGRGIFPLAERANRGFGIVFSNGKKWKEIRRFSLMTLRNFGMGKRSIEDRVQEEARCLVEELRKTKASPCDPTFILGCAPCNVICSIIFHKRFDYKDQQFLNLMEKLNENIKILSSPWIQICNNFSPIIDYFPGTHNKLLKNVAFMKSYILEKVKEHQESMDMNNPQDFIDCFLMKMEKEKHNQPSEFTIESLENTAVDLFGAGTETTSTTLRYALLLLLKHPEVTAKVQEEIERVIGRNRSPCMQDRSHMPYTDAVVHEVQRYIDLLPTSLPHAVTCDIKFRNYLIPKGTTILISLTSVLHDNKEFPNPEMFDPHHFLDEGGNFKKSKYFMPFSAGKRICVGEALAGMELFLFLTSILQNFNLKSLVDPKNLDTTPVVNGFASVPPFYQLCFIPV

Assay [12] deals with Cytochrome P450 3A4 (Homo sapiens) (UniProt P08684). As to the kind of experiment: qHTS Assay for Activators of Cytochrome P450 3A4 (AID 885). Note: nearly all actives have a fitted effect of over 65% in size. In outline: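 Activators are scored by enhanced luminescence from CYP3A4 conversion of luciferin-PPXE (25uM, equal to KM) to luciferin, after 60 min at RT with an NADPH-regenerating system.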
The target of assay [13] is Cytochrome P450 2D6 (Homo sapiens) (UniProt P10635). As to the kind of experiment: qHTS Assay for Inhibitors and Substrates of Cytochrome P450 2D6 (AID 891). Note: nearly all actives have a fitted effect of over 60% in size. Note: potency is the fitted concentration of half-maximal effect. In short, it runs like this: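 Luminescent read-out of luciferin formed by 5 nM human CYP2D6 demethylating 30 uM Luciferin-ME EGE (Km level) over 60 min at room temperature after NADPH regeneration addition. Data normalized to full inhibition by 1.43 uM quinidine.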
Cytochrome P450 2D6 (Homo sapiens), sequence (P10635 whole entry, looked up): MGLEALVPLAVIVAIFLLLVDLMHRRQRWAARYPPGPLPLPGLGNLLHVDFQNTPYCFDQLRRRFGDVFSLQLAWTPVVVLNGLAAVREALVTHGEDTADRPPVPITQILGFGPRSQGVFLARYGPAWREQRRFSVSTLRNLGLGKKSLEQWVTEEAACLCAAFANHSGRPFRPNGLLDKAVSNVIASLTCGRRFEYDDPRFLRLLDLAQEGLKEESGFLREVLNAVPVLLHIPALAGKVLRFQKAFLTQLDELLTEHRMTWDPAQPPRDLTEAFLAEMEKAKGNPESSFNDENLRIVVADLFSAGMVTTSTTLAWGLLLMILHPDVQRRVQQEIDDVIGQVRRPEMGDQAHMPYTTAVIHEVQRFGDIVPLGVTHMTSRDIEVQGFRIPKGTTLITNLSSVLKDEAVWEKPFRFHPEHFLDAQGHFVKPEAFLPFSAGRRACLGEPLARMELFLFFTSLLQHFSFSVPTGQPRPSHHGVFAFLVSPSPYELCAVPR

Assay [14] deals with Cytochrome P450 2C19 (Homo sapiens) (UniProt P33261). In words: qHTS Assay for Inhibitors and Substrates of Cytochrome P450 2C19 (AID 899). Note: nearly all actives have a fitted effect of over 60% in size. Note: potency is the fitted concentration of half-maximal effect. In short, it runs like this:
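5nM enzyme + 10uM Luciferin-H EGE (=KM), 50mM KPO4; cpd pin-transferred, 10 min 37C; NADPH regen, 60 min 37C; stopped w/ luciferin detection reagent, 20 min; luminescence. Normalized to 57uM ketoconazole (AC100).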

Assay [15] addresses Pyruvate kinase (Leishmania mexicana) (UniProt Q27686). In words: qHTS Validation Assay for Inhibitors of Leishmania Mexicana Pyruvate Kinase (AID 945).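 For activity change, negative = inhibition: 0% = DMSO only neutral control wells.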 Note: potency is the fitted concentration of half-maximal effect. In outline:
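Pyruvate kinase activity of E451W LmPYK (0.2 nM) was followed as ATP output after 1 h at room temperature with 0.5 mM PEP and 0.1 mM ADP, detected by PKLight luminescence.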

Assay [16] concerns the target DNA dC->dU-editing enzyme APOBEC-3G (Homo sapiens) (UniProt Q9HC16). As to the kind of experiment: qHTS for inhibitors of Vif-A3G interactions: Validation (AID 588379). Note: 0% is about no effect. In short, it runs like this: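 Yellow fluorescence (Ex 488, Em 500-530) of Vif-coexpressing HeLa A3G-eYFP cells, scanned by Acumen cytometer, reports blocked A3G degradation. Cells plated at 700/well overnight at 37 deg C before compound addition, then a further overnight compound incubation at 37 deg C.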

Assay [17] is described as follows: Stat Signaling Pathway (AID 446; active = well fitted curve in either direction with a large enough effect, not every such curve was filed as active). To be noted: ME-180 (cervical carcinoma) SIE beta-lactamase reporter, IL-6 stimulated, 5 h; at 38 µM (top of the series). In short, it runs like this: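 Emission at 460 and 530 nm (excitation 405 nm) reports SIE-controlled beta-lactamase in ME-180 cells. Cells received compound with 40 pM IL-6 for 5 hrs at 37 C; data scaled between 300 pM IL-6 and 125 nM JAK-inhibitor controls.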

In assay [18] the target is Ubiquitin carboxyl-terminal hydrolase 1 (Homo sapiens) (UniProt O94782). In words: Inhibitors of USP1/UAF1: Pilot qHTS (AID 504865).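 Note: rhodamine fluorescence freed from ubiquitin-rhodamine substrate followed over time; top concentration of the series differs between compounds; % is set by controls: 0 for no effect and ±100 for the full control effect; nearly all actives have a fitted effect of over 35% in size.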 In short, it runs like this: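 USP1/UAF1 complex (1nM) preincubated with compound 15 min at room temperature, then Ub-Rho substrate (150nM final) added. Fluorescence read kinetically at 480/540 nm, 6 reads every 60 seconds. Buffer: 50mM HEPES pH 7.8, 0.5mM EDTA, 0.1 mg/ml BSA, 1mM TCEP, 0.01% Tween-20.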

“And” between values parts separate entries of the source, which are not always exact repeats. Equal entries are not always repeated. Records with an inconclusive call do not appear. Where a structure was tested more than once in an assay, its records may differ in their call. The source made the active and inactive calls. Unless noted, calls come from the whole dose curve; as a rule, active = well fitted curve in the direction sought with a large enough effect; inconclusive = small, poorly fitted or top-dose-only effect, or another doubt; inactive = no such curve, though single readings can be large; an effect the other way counts as inactive or inconclusive. A value given as a limit tells only on which side of the number the result lay.

Guanine nucleotide-binding protein G(i) subunit alpha-1 (Homo sapiens), sequence (P63096 whole entry, looked up): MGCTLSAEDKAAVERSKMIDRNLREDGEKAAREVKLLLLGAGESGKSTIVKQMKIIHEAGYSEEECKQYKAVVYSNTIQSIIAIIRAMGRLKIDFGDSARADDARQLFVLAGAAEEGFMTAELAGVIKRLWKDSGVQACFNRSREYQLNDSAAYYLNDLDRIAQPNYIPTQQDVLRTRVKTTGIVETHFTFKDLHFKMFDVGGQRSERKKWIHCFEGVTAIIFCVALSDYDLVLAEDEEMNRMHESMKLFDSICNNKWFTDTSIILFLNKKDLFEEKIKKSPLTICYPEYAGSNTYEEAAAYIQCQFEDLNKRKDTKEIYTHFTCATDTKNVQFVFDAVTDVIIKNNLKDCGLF
Pyruvate kinase (Leishmania mexicana), sequence (Q27686 2-499 E452W): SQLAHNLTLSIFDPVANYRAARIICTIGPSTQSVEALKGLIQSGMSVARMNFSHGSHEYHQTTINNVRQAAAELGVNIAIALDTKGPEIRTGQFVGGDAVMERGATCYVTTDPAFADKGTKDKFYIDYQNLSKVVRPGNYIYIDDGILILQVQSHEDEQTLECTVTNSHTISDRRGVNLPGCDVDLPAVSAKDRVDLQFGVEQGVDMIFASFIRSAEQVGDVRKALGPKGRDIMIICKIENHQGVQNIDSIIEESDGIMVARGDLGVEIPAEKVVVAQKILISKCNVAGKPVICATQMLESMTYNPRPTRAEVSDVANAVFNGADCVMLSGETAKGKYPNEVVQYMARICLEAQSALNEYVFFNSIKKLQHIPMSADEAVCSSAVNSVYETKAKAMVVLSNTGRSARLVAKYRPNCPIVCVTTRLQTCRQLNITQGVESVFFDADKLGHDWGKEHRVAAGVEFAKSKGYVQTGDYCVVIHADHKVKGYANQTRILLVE
Cytochrome P450 1A2 (Homo sapiens), sequence (P05177 whole entry, looked up): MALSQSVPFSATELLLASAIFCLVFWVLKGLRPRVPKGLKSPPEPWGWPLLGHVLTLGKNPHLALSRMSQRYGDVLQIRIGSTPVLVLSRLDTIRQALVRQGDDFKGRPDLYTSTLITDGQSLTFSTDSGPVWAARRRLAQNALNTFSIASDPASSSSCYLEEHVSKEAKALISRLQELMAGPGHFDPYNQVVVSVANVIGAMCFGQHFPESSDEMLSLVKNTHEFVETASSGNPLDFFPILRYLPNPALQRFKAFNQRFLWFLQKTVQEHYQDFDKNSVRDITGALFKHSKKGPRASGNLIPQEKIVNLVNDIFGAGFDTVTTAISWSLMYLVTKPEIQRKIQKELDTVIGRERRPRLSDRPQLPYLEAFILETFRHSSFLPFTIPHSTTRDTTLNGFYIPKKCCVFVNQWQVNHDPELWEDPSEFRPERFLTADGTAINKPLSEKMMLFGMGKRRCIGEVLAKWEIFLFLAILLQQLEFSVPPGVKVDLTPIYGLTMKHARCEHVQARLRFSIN
3',5'-cyclic-AMP phosphodiesterase 4B (Homo sapiens), sequence (Q07343 whole entry, looked up): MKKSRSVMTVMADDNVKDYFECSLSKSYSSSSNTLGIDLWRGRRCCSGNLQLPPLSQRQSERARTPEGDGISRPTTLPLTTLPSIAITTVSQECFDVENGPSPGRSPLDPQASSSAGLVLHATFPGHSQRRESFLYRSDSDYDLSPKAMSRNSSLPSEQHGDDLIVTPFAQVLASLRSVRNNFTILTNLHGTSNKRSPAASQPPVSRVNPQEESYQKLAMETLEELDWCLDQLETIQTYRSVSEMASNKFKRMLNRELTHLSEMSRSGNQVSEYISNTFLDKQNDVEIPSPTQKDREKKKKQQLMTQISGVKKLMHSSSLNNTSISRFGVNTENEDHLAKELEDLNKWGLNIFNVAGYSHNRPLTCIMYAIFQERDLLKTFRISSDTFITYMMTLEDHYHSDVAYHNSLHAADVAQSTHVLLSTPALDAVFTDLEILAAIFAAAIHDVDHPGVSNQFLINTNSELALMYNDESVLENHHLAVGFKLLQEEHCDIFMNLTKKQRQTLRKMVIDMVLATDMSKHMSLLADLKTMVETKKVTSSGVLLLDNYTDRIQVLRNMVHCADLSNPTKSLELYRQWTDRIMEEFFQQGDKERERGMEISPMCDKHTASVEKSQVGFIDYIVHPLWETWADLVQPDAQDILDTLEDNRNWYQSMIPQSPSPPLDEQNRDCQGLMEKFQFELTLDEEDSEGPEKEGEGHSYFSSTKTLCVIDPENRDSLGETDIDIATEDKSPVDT
Cytochrome P450 2C19 (Homo sapiens), sequence (P33261 whole entry, looked up): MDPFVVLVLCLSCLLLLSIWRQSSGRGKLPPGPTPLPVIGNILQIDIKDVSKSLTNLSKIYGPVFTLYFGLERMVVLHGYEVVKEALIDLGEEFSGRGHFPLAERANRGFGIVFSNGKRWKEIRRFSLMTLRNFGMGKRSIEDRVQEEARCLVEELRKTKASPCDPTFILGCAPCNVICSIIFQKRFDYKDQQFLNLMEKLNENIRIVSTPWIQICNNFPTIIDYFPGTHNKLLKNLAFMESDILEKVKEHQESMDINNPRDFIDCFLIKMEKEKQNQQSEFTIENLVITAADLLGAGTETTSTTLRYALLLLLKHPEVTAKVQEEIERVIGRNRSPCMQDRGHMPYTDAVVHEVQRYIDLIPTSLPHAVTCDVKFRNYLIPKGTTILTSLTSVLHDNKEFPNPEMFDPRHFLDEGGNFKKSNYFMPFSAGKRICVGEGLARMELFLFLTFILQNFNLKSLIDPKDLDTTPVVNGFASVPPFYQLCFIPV
DNA dC->dU-editing enzyme APOBEC-3G (Homo sapiens), sequence (Q9HC16 whole entry, looked up): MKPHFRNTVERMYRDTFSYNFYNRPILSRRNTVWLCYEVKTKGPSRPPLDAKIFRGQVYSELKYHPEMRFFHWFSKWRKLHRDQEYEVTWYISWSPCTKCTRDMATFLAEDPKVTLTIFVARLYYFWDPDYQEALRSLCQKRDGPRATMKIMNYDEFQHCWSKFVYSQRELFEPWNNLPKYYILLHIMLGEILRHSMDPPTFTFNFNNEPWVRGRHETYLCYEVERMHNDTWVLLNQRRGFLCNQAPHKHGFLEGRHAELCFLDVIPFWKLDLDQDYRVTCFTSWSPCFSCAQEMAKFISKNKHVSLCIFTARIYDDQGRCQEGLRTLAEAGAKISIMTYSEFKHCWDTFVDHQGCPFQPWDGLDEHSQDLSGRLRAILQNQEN

Take `N[C@H](Cc1ccccc1)C(=O)O`: the Potency result in [1] and in assay [2] was “inactive” each time.
As for `CC#CCOC(=O)c1c(C)nc2sc3c(c2c1N)CC[C@@H](O)C3`, the values for the activity change, negative = inhibition in assay [3] and in assay [5] were -15.6% (inactive) and -25.8% (inactive), respectively. For the same molecule, the Potency was 398 nM (active) and 25.1 nM (active) in [4]; > 46 µM (inactive) in assay [6]; > 46 µM (inactive) in assay [7]. In addition, the Potency entry in assay [8], in assay [9], in assay [11], in assay [12], in assay [13] and in assay [14] was “inactive” in each case. For the same molecule, the Potency result in assay [15], in assay [16], in [1] and in assay [2] was “inactive” throughout. Moreover, in assay [10], the outcome was inactive.
On to `OCCOCCN1CCN(Cc2cccc(Oc3ccccc3)c2)CC1`, for which the Potency result in assay [1] and in assay [2] was “inactive” in each case.
`C[C@@H]1CCN=C(N)S1`: the activity change, negative = inhibition is 12.9% (inactive) in [3] and 2.83% (inactive) in [5]. In addition, the Potency entry in [4] is “inactive and 39.8 µM (active)”; in assay [6] it was > 46 µM (inactive); in assay [7], > 46 µM (inactive). Besides, the activity, negative = inhibition in [17] was 9.1% (inactive). The Potency result in [8], in [9], in assay [15], in assay [16], in [1] and in [2] was “inactive” in each case. In addition, in assay [10], the result was inactive.
Take `Cc1cccc(/C=C\c2ccccc2)n1`: the activity change, negative = inhibition is -0.643% (inactive) in assay [3] and -3.22% (inactive) in [5]. In addition, the Potency in [4] is 631 nM (active) and 398 nM (active); in assay [6], > 46 µM (inactive); in assay [7] it was > 46 µM (inactive); in [11], “inactive and 3.98 µM (active)”; in assay [13], 0.794 µM (active); in assay [14], 0.501 µM (active). Further, the Potency in assay [15] is 15.8 µM (active). Also, the Potency entry in assay [8], in [9], in assay [12], in [16], in [1] and in assay [2] was “inactive” in each case. Further, the call in assay [10] was inactive.
Regarding `CCCCCCCCCCCCCCCC(=O)N[C@H](CN1CCOCC1)[C@H](O)c1ccccc1`, the activity change, negative = inhibition in assay [1] was 6.98% [at 6.83 µM] (inactive); in assay [2] it was 2.84% [at 3.88 µM] (inactive).
Take `C=C[C@@]1(C)CC(=O)[C@@]2(O)[C@@]3(C)[C@@H](O)CCC(C)(C)[C@@H]3[C@H](O)[C@H](OC(C)=O)[C@@]2(C)O1`: the values for the Potency in assay [4], in [6] and in assay [7] were 31.6 µM (active), > 46 µM (inactive) and > 46 µM (inactive), respectively. In addition, the Potency entry in [8], in [18], in assay [16], in [1] and in assay [2] was “inactive” in each case.
With `CCOC(OCC)P(=O)(O)CCCNCc1ccc(Cl)c(Cl)c1`, the Potency result in assay [4], in [8], in assay [18], in [16], in [1] and in assay [2] was “inactive” in each case. Moreover, the Potency in assay [6] and in assay [7] was > 46 µM (inactive) each time.
For `N[C@H](Cc1ccc(Cl)cc1)C(=O)O`, the results for the activity change, negative = inhibition in assay [3] and in [5] were 25.5% (inactive) and 7.18% (inactive), respectively. Further, the Potency in assay [4] was 31.6 µM (active); in assay [6], > 46 µM (inactive); in assay [7], > 46 µM (inactive). In addition, in [17], the activity, negative = inhibition was -4.9% (inactive). The Potency entry in [8], in assay [9], in assay [11], in [12], in assay [13] and in assay [14] was “inactive” in each case. The Potency result in [15], in assay [16], in [1] and in [2] was “inactive” in each case. The outcome in assay [10] was inactive.
